We go through 15 molecules from PubChem BioAssay.

Active and inactive are the calls of the source.

Test [1] is described as follows: small molecules captured by biotinylated probe aFSTL3 – biochemical, small-molecule microarray, fluorescence 635/667, stem cell growth factor project, primary screen (AID 1064).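 Also: measures binding of the biotinylated anti-FSTL3 antibody to printed compounds.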 The note with it: higher = more signal.
Test [2] can be described thus: binders from COS7 lysate, DM2A8 probe, primary screen, torsin A project, cell lysate, small-molecule microarray, fluorescence 635/667 (AID 1065). The note with it: higher = more signal, COS7 lysate expressing mutant human TOR1A.
Test [3] is described as follows: small molecules captured by biotinylated probe aFGF2 – biochemical, small-molecule microarray, fluorescence 635/667, stem cell growth factor project, primary screen (AID 1067).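 Also: measures binding of biotinylated aFGF2 protein to printed compounds on slides; z-score merges feature fluorescence and signal-to-noise across triplicate slides.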 The note with it: higher = more signal.
Test [4] is described as follows: small molecules captured by biotinylated probe aFGF10 – biochemical, small-molecule microarray, fluorescence 635/667, stem cell growth factor project, primary screen (AID 1071).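 Also: score merges 667 nm spot intensity and signal to noise from triplicate slides.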 The note with it: higher = more signal.
Test [5] has as its target Neurogenic locus notch homolog protein 2 (Homo sapiens) (UniProt Q04721). In words: small molecules binding Notch2 protein – biochemical, small-molecule microarray, 635 nm fluorescence, stem cell growth factors, primary screen (AID 1073). The note with it: higher = more signal.
The target in test [6] is Pro-neuregulin-1, membrane-bound isoform (Homo sapiens) (UniProt Q02297). Description: small molecules binding neuregulin-1 protein – biochemical, small-molecule microarray, fluorescence 635/667, psychiatric disease protein project, primary screen (AID 1075).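 Also: score combines 667 nm spot fluorescence with signal to noise.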 The note with it: NRG1 binding, 635 nm fluorescence, higher = more signal.
Test [7] concerns Neuregulin-1 EGF-like domain. In words: small molecules binding NRG1 EGF domain – biochemical, small-molecule microarray, 635 nm fluorescence, primary screen (AID 1081).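 Also: binding of the protein to compounds printed on small-molecule microarray slides.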 The note with it: higher = more signal.
Test [8] in a line: FRG1 expression reporter modulators in myotubes – cell-based, C2C12 myotubes, firefly/Renilla luciferase, luminescence, FRG1 inhibition for FSHD, primary screen (AID 1084). The note with it: FRG1 promoter luciferase, higher = more signal, called active from +8 up or from −8 down.
A short description of test [9]: small molecules captured by biotinylated probe aFST – biochemical, small-molecule microarray, fluorescence 635/667, stem cell growth factor project, primary screen (AID 1086).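 Also: score merges 667 nm fluorescence with signal-to-noise of each printed compound spot.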 The note with it: higher = more signal.
Test [10] can be described thus: binders of probe aHhip on microarray, primary screen, stem cell growth factor project, biochemical, small-molecule microarray, fluorescence 635/667 (AID 1087).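 Also: score merges spot fluorescence at 667nm with spot signal to noise ratio.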 The note with it: higher = more signal.

Sequence of Pro-neuregulin-1, membrane-bound isoform (Homo sapiens) (Q02297 whole entry, looked up, the tested form may be a part, canonical isoform): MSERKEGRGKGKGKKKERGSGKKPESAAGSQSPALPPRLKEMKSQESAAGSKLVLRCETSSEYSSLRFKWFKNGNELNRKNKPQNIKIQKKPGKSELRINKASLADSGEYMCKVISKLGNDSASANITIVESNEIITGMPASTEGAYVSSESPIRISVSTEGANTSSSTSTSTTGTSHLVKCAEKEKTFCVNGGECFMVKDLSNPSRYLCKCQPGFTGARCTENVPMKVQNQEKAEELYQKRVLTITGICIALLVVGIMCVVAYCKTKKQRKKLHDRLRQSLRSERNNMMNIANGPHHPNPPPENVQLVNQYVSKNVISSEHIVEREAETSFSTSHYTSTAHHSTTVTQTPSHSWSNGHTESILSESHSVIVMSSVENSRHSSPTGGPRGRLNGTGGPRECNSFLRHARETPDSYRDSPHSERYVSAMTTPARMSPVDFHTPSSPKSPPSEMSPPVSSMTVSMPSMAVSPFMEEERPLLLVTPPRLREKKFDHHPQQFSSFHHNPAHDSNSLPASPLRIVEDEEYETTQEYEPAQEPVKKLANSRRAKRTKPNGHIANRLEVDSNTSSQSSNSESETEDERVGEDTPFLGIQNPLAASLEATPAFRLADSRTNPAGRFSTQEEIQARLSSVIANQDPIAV
Sequence of Neurogenic locus notch homolog protein 2 (Homo sapiens) (Q04721 whole entry, looked up, canonical isoform): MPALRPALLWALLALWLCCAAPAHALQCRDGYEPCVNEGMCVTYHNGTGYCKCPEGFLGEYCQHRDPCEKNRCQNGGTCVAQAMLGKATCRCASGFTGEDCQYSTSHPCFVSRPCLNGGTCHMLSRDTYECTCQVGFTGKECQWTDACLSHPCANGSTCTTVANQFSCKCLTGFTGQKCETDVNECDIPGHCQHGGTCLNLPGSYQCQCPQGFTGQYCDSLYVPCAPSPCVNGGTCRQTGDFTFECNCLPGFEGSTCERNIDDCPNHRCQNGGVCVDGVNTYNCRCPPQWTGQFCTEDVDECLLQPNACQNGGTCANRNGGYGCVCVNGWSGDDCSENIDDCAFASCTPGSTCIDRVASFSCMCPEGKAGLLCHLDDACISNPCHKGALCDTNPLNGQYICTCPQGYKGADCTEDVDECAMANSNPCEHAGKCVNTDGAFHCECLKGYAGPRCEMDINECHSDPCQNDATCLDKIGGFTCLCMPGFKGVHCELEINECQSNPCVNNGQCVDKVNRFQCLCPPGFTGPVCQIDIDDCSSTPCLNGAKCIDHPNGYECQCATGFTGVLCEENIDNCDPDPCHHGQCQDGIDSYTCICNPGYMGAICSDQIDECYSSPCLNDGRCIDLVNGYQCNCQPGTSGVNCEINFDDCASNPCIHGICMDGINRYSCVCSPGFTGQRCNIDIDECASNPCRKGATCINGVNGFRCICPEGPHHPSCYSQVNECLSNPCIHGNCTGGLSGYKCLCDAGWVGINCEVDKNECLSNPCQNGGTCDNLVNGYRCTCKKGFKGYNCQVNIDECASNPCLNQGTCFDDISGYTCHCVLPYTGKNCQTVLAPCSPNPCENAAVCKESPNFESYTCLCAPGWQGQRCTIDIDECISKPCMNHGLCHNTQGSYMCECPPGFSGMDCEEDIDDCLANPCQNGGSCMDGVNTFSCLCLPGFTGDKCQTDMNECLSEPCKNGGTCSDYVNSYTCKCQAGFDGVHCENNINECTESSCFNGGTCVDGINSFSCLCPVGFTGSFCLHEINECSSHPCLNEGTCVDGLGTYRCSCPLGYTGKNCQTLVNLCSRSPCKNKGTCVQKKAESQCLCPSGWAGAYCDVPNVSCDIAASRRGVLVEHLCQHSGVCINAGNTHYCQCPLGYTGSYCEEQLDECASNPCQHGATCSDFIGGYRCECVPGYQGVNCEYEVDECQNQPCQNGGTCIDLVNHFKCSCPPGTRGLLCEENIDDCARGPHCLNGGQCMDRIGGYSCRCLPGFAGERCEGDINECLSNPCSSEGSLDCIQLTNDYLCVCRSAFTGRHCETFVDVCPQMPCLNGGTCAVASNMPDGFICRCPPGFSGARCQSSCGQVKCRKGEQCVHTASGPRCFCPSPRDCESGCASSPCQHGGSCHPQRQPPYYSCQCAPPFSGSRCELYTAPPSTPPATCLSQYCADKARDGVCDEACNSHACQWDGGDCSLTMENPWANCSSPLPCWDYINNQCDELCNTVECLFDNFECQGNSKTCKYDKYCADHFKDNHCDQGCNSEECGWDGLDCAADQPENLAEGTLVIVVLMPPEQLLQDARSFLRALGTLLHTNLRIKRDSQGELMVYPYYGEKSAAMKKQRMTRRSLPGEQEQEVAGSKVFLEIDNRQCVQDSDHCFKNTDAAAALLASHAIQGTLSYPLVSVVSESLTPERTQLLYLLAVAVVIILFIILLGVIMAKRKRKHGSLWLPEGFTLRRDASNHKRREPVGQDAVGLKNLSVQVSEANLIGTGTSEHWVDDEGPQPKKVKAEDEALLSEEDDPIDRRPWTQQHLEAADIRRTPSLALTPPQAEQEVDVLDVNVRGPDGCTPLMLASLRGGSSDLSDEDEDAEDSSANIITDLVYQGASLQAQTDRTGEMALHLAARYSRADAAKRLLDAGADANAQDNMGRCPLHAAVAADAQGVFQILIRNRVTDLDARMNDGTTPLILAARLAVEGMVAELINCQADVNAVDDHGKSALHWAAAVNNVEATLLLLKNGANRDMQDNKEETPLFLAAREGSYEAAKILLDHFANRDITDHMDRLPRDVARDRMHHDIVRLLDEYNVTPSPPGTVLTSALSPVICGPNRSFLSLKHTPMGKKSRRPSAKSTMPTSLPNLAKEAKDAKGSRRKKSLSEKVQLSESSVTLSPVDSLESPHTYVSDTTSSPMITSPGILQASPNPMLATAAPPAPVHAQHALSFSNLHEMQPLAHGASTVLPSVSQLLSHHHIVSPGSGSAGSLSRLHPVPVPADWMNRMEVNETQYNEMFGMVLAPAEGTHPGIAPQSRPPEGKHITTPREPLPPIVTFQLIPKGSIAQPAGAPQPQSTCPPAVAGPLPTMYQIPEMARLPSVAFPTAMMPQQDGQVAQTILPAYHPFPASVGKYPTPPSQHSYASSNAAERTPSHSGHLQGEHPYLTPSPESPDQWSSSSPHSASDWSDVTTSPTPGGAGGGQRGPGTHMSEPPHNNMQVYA

In the case of `CO[C@@H]1COC(=O)CC=C[C@@H](C)[C@H](OC)COC(=O)[C@H](COCc2ccccc2)NC(=O)CC=C[C@H]1C`, the composite z-score is 0.0122 in test [1]; 0.843 in test [2]; -0.0775 in [3]; -0.0228 in test [4]; -0.0992 in test [5]; -0.673 in test [6]. For the same molecule, the figures for the composite z-score in test [7], in test [9] and in test [10] were -0.831, -0.455 and -0.0618, respectively. Further, the z-score in test [8] is -0.886 (inactive).
In the case of `O=C1O[C@@H](c2ccccc2)[C@@H](c2ccccc2)N2[C@@H](c3ccccc3OCCO)[C@]3(C(=O)Nc4ccc(C#CCCO)cc43)[C@@H](C(=O)O)[C@H]12`, the composite z-score is -1.32 in test [1]; 0.638 in test [2]; -0.189 in test [3]; 0.798 in test [4]; 0.438 in test [5]; 1.84 in [6]. The figures for the composite z-score in test [7], in test [9] and in test [10] were 1.36, -0.423 and -0.945, respectively. For the same molecule, the z-score in test [8] was -1.28 (inactive).
In the case of `CC(C)(C)OC(=O)CC[C@]1(C(N)=O)COC(c2ccc(OCCCO)cc2)=N1`, the composite z-score was 0.645 in [1]; 2.69 in test [2]; 0.325 in [3]; 0.6 in test [4]; 1.39 in test [5]; 1.14 in [6]. Moreover, the composite z-score in test [7] was found to be 1.03; in test [9] it was 1.19; in test [10], 0.462. The z-score in test [8] was 0.266 (inactive).
Consider `CCOC(=O)NN=C1C[C@@H](O)[C@@H](O)[C@@H]2[C@@H]3C(=O)N(CC)C(=O)[C@@H]3CC[C@@H]12`, for which the composite z-score in test [1] is -0.415; in [2], 0.377; in [3], -0.0355; in [4], 0.72; in test [5], 0.797; in test [6] it was -0.008. Further, the composite z-score in test [7] is 0.672; in [9], 0.713; in [10] it was -0.201. Further, the z-score in [8] was 0.323 (inactive).
For `CCOC(=O)C1=CCC(c2cc3ccccc3[nH]2)NC1` (stereo not given), the composite z-score was 1.31 in [1]; 0.758 in [2]; -0.0629 in test [3]; -0.355 in test [4]; 0.476 in test [5]; 0.963 in test [6]. Also, the composite z-score in [7] is 1.13; in test [9], 0.77; in test [10], -0.156. Besides, the z-score in test [8] is 4.17 (inactive).
Take `CCCC[C@H]1OB(O)C[C@H]2C1=C(C)C[C@H]1C(=O)N(C)C(=O)[C@H]12`: the composite z-score was -0.626 in [1]; 0.441 in [2]; -0.0562 in test [3]; 0.719 in [4]; 1.09 in test [5]; 0.053 in test [6]. For the same molecule, the values for the composite z-score in test [7], in test [9] and in [10] were 0.938, 0.349 and -0.156, respectively. Further, the z-score in test [8] is -0.252 (inactive).
For the molecule `COC(=O)[C@@H]1CCCN1C(=O)[C@@H](C)CO`, the composite z-score in [1] is -0.527; in test [2], 0.431; in [3], -0.137; in test [4], 0.467; in test [5], 0.693; in [6], 0.346. For the same molecule, the composite z-score in test [7] was 1.03; in [9], 0.162; in test [10], 0.154. In addition, the z-score in test [8] is 1.66 (inactive).
With `COc1ccc(O[C@@H]2[C@H](O)CO[C@H]2C=CC#Cc2ccccc2)cc1`, the composite z-score is -0.389 in test [1]; 0.511 in test [2]; -0.159 in test [3]; 0.0175 in [4]; -0.22 in [5]; 0.068 in test [6]. Also, the composite z-score was -0.203 in [7], -0.182 in test [9] and -0.0237 in [10]. Also, in test [8], the z-score is -0.606 (inactive).
For `[N-]=[N+]=Nc1ccccc1C[C@@]1(C(N)=O)N=C(c2ccc(OCCCO)cc2)O[C@@H]1c1ccccc1`, the composite z-score in test [1] is 1.57; in test [2], 0.49; in test [3], 0.0249; in test [4] it was 0.296; in test [5], 0.975; in test [6] it was 1.05. For the same molecule, the composite z-score in test [7] is 1.16; in [9], 0.784; in [10], -0.181. Also, the z-score in test [8] was 1.23 (inactive).
For `COc1ccc(O[C@H]2C=C[C@@H](c3ccccc3)O[C@@H]2COC(=O)CCC(C)=NO[C@H](C)c2cn([C@@H]3COC[C@H]3O)nn2)cc1`, the composite z-score in test [1] was -0.672; in test [2], 0.518; in [3] it was -0.125; in test [4], 0.323; in [5], 0.483; in [6] it was 0.489. Besides, the composite z-score was 0.586 in test [7], 0.0701 in test [9] and -0.411 in test [10]. For the same molecule, the z-score in test [8] was 1.39 (inactive).
Turning to `C=C(CCCC)C(=O)CC[C@@H](OC(C)=O)c1cccc(OCCO)c1`, the composite z-score in [1] was -0.168; in test [2], -0.371; in [3], -0.152; in test [4] it was -0.565; in [5] it was -0.46; in test [6] it was 0.25. Further, the composite z-score in test [7] is 1.36; in [9] it was -0.507; in [10], -0.0994. The z-score in test [8] is -3.56 (inactive).
Consider `CC(C)[C@@H](OCc1ccccc1)[C@H](C)C=NOC[C@@H](C)[C@H](OCc1ccccc1)C(C)C`, for which the composite z-score is -0.539 in [1]; 0.0717 in test [2]; -0.164 in test [3]; 0.31 in test [4]; 0.303 in [5]; 0.106 in test [6]. Moreover, the results for the composite z-score in test [7], in test [9] and in test [10] were -0.44, -0.0889 and -0.131, respectively. In addition, the z-score in test [8] is -0.108 (inactive).
In the case of `CO[C@H]1COC(=O)CC=C[C@H](C)[C@@H](NS(=O)(=O)c2ccc(C)cc2)COC(=O)CC=C[C@@H]1C`, the composite z-score was -0.599 in test [1]; 0.871 in [2]; -0.134 in test [3]; 0.339 in test [4]; 0.381 in test [5]; -0.425 in [6]. Also, the composite z-score in [7] is -0.377; in test [9] it was -0.197; in [10] it was -0.0994. In test [8], the z-score was -1.15 (inactive).
Turning to `CCOC(=O)[C@H](Cc1ccccc1)NC(=O)CCC1CC(OC(=O)NCc2ccc3c(c2)OCO3)CC2(CCCC(COC(=O)NCC3CCCCC3)O2)O1` (stereo not given in full), the composite z-score is -0.632 in test [1]; 0.247 in [2]; -0.0775 in test [3]; 0.256 in [4]; 1.19 in test [5]; 0.306 in test [6]. Further, the composite z-score in [7] is 1.04; in [9], 1.27; in [10], -0.0994. In addition, the z-score in [8] was 1.2 (inactive).
`COCCCNC(=O)[C@@]1(CCS(=O)(=O)c2ccccc2)N=C(c2ccc(OCCCO)cc2)O[C@H]1c1ccccc1`: the composite z-score is 0.958 in [1]; 1.5 in test [2]; 0.378 in test [3]; 1.18 in test [4]; 0.674 in test [5]; 1.25 in test [6]. Further, the results for the composite z-score in test [7], in test [9] and in test [10] were 1.31, 0.56 and 2.04, respectively. Also, the z-score in [8] is -1.23 (inactive).
